Screening results (PubChem BioAssay)
Pf Dd2 growth: Plasmodium falciparum Dd2 growth inhibition; P. falciparum Dd2 growth, SYBR Green, 72 h; Potency, µM (doses to about 28.9 µM), most hits filed as inhibitors; hit rate 4.3% among 120,000; active = well fitted inhibition curve with a large enough effect; note: nearly all actives have a fitted effect of over 65% in size
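Readout: SYBR Green fluorescence, 485 nm excitation, 535 nm emission, after ~16 h lysis at 37C. Before that, Dd2-infected red cells (2.5% hematocrit) grew 72 h with compound, 29 uM top final concentration.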
A number is an active result; i = inactive; [ ] = another dose, or the depositor's remark. This excerpt belongs to a sample that is enriched for hits.

SMILES	Pf Dd2 growth
COc1ccc(-n2ncc(C(=O)N3CCN(C(=O)c4ccco4)CC3)c2C2CCN(C(=O)OC(C)(C)C)CC2)cc1	i
CCN(CC)CCCNC(=O)Cc1ccc(NC(=O)N2CCCCc3ccccc32)cc1	i
CC(C)(C)c1nnc([C@H]2CCN(C(=O)CCC(=O)O)C2)o1	i
COc1ccc(CN2C=C(C(=O)OCc3noc(-c4ccc(C)c(C)c4)n3)C(C)=NS2(=O)=O)cc1	i
COc1ccc(-n2nc(C)c(CCC(=O)N3CCOCC3)c2Oc2ccccc2F)cc1	i
O=C(NCc1cccc(Cl)c1)c1nnn2c1COC(c1ccc(Cl)cc1)C2 (configuration not stated)	i
Cc1ccoc1-c1nc2ccncc2[nH]1	i
Fc1ccc2nc(CO[C@H]3CN(C4CCOCC4)C[C@H]3F)[nH]c2c1	i
COc1ccc(CNC(=O)C2CCCN(S(=O)(=O)c3cccc4nsnc34)C2)cc1 (configuration not stated)	i
O=C(NC(c1ccccc1)c1ccccc1)c1cnc2c(c1)N(C(=O)Cc1ccc(O)cc1)CCC2	12.6µM
COC(=O)CC[C@H]1CNC(=O)[C@@H]2[C@@H](CCN2S(C)(=O)=O)N1C	i
O=C(NC1CC1)c1ccc2nnc(-c3ccc(F)cc3)n2c1	i
CC(C)CCNC(=O)c1ccc2c(c1)N(C)C(=O)c1ccccc1S2	i
C=CCNc1nc(C2CC2)nc2c1CCN(C(=O)c1cscn1)CC2	i
Cc1noc([C@@H]2CN(C3CCN(Cc4ccccc4)CC3)C[C@H]2CO)n1	i
CC(C)(C)OC(=O)N1CCC(c2c(C(=O)N3CCC(c4ccccc4)C3)cnn2-c2ccc(Cl)cc2)CC1 (configuration not stated)	4.5µM
CCNC(=O)Nc1ccc(OCC(=O)NCc2cccs2)nc1	i
Cc1cccc(NS(=O)(=O)c2ccc3[nH]c(=O)ccc3c2)c1C	8.9µM
OCC1(Cc2cccc(Cl)c2)CCCNC1 (configuration not stated)	11µM
O=C(Cc1ccc(F)cc1)Nc1cccc(-c2nnc3n2CCCC3)c1	7.08µM
Cn1cc(-c2cc(=O)c3ccnc(Nc4ccc5[nH]ccc5c4)c3o2)cn1	7.1µM
Cc1cccc(OCC2(CNC(=O)C3CC3)C[C@@H](O)[C@@H](O)C2)n1 (some centres not stated)	i
O=C(CN1CCCc2nc(C3CC3)ncc2C1=O)NCc1cccnc1	i
CC(C)NC(=O)N1CCN(C(=O)C2CCNCC2)[C@@H](C(=O)N[C@H](Cc2c[nH]c3ccccc23)C(N)=O)C1	i
Cc1ccc(-n2c(C3CCN(C(=O)Cc4cccc(F)c4)CC3)n[nH]c2=O)cc1	i
SMILES	Pf Dd2 growth
CCOC(=O)C[C@@H]1C[C@@H](C(C)C)[C@H](CNC(=O)c2cccnc2)C=C1C	i
CCn1ccc2sc(C)c(C(=O)N3CCOCC3)c2c1=O	i
CCN(CC)C(=O)C1N(C(C)C)C(=O)C12CCCC2 (configuration not stated)	i
COc1ccc(CN2CC(Oc3ccc4c(c3)OCO4)C2)cc1	i
CC1=C[C@@H](CN(C)Cc2cccnc2)[C@H](C(C)C)C[C@H]1Cc1nnc(-c2ccc([N+](=O)[O-])cc2)o1	4.5µM
O=c1c2sc3ccccc3c2n(Cc2cccc(C(F)(F)F)c2)c(=O)n1Cc1ccc(F)cc1	11.2µM
CN(C)CCNc1cc(-c2ccc3ccccc3n2)c2cc[nH]c2n1	13µM
CCCC1(C(=O)O)CCCN(C(=O)c2cccc(OC)c2OC)C1 (configuration not stated)	i
CC(C)NC(=O)C1COC2(CCN(C(=O)C(C)(C)C)CC2)N1C(=O)c1ccc(F)cc1 (configuration not stated)	i
O=C(C[C@H]1NC(=O)c2ccccc2NC1=O)Nc1nc(-c2ccccn2)cs1	i
CCC(=O)Nc1ccc(C2(C(=O)NC3CC3)CCCCC2)cc1	i
CCn1cc(S(=O)(=O)c2cc(C)cc(C)c2)c(=O)c2cc(F)c(N3CCOCC3)cc21	i
Cc1ccc(C(=O)N2CCC(Oc3ccccc3-c3nc(-c4ccncc4)no3)C2)cn1 (configuration not stated)	i
CCN(CCCNC(=O)c1cc(Nc2ccccc2OC)nc2ccccc12)c1cccc(C)c1	11.2µM
CCN1c2cc(C(=O)NCc3cccc(Cl)c3)ccc2C(=O)N2CCCCCC21 (configuration not stated)	i
Cn1ncc(N2CCC(NC(=O)c3ccccc3)CC2)cc1=O	i
COCCNC(=O)C[C@@H]1C[C@@H](C(C)C)[C@H](CNC(=O)CCC(=O)O)C=C1C	i
CNC(=O)[C@@H]1CN(C(=O)c2cscn2)C[C@H]1c1nc(COC)no1	i
COc1cccc(CC2(CO)CCCN(c3ccc(-c4nccn4C)nn3)C2)c1 (configuration not stated)	8.91µM
CCC(=O)Nc1ccc2nc(SCCOc3ccccc3)sc2c1	i
CNC(=O)c1cc(-c2ccc(CO)cc2)cc2c1OCCN2Cc1cccnc1	i
CCN(CC)C(=O)C(NC(=O)c1ccc(OC)cc1)C1CCN(C(C)=O)CC1 (configuration not stated)	i
CCOC(=O)c1cc(OC(=O)c2ccc(OC)cc2)n(-c2ccccc2)n1	i
O=C(NCCc1noc(C2CC2)n1)c1n[nH]c2ccccc12	i
CNC(=O)[C@@H]1C[C@@H](O)CN1C1CCN(C(=O)c2cccc(OC)c2)CC1	i
SMILES	Pf Dd2 growth
Cc1noc(C)c1CC(=O)N[C@@H]1CN(S(C)(=O)=O)C[C@H]1CN(C)C	i
Cc1cc(S(=O)(=O)C(CNC(=O)c2ccc(OC(C)C)cc2)c2cccs2)ccc1F (configuration not stated)	5µM
CCOC(=O)c1c(NC(=O)COc2ccccc2F)sc2c1CCCC2	i
O=C(c1nc(-c2cc(Cl)cc(Cl)c2)c2ccccn12)N1CCN(c2ncccn2)CC1	i
COc1ccc(CNC(=O)Cn2c(=O)oc3cc(S(=O)(=O)N4CCCC4)ccc32)cc1	i
O=C(NC1CCCCC1)N[C@H]1CCN2C(=O)c3ccc(Cl)cc3NC(=O)[C@H]12	i
O=C(c1ccccc1)N1CCC2(CC1)N=C(c1ccc(Cl)cc1)NO2	i
OCC1CN(c2ccncn2)CC12CCN(Cc1ccncc1F)CC2 (configuration not stated)	i
CCOc1ccc(CCNC(=O)c2nn(-c3ccc(OC)c(Cl)c3)c(=O)c3c2c2ccccc2n3C)cc1OCC	2.8µM
COCC(=O)N1CCN(C)CC1C(=O)N1CCc2nc[nH]c2C1 (configuration not stated)	i
COCCN1C(=O)[C@@H]2C[C@@H](CN2Cc2ccccn2)Oc2ccccc21	10µM
Cc1nc(C)c(C(=O)NCCn2c(C)cnc2-c2cccnc2)s1	i
CN(C(=O)CN1CCC2(CC1)C(C(=O)O)CC(=O)N2C)c1ccccc1 (configuration not stated)	i
Cc1ccccc1Cn1nnc2c(=O)[nH]c(C3CCCN(C(=O)c4ccc(F)cc4)C3)nc21 (configuration not stated)	i
CCn1nccc1C(=O)N1CC(Oc2ccccc2-c2nc(CCOC)no2)C1	4.5µM
COc1cccc(CC(=O)N2CCCC(c3nc(C4CCOCC4)no3)C2)c1 (configuration not stated)	i
Cn1nccc1C(=O)N1CCCC1C(=O)Nc1cccc(-n2cccn2)c1 (configuration not stated)	i
O=C(CCc1nnn2c1CNCC2)NC1CC1	i
COc1ccccc1CN1CCC2(CC1)COCCN2C(=O)OCc1ccccc1	i
Cc1ccccc1-c1nn(-c2ccc(F)cc2F)cc1CN1CCC(O)CC1	11.2µM
Cc1cc(C(=O)N[C@H](C)c2onc(-c3cccnc3)c2C(=O)O)no1	i
Cc1ccc(C2(C(=O)N[C@@H]3COCC[C@@H]3OCc3ccccc3)CC2)cc1	i
Cc1ccc(C)c(S(=O)(=O)N2CCN(C3CCN(Cc4cccnc4)C3=O)CC2)c1 (configuration not stated)	i
